Results: PubChem BioAssay AID624500 (National Center for Advancing Translational Sciences (NCATS), 2012)
Records with an inconclusive call do not appear. Active and inactive are the calls of the source. Calls follow the shape of the dose curve; as a rule, active = well fitted inhibition curve with a large enough effect; inconclusive = small, poorly fitted or top-dose-only effect; inactive = flat fitted curve, though single readings scatter.

Biological target: D(3) dopamine receptor (Homo sapiens) (UniProt P35462)
Sequence (P35462 whole entry, looked up): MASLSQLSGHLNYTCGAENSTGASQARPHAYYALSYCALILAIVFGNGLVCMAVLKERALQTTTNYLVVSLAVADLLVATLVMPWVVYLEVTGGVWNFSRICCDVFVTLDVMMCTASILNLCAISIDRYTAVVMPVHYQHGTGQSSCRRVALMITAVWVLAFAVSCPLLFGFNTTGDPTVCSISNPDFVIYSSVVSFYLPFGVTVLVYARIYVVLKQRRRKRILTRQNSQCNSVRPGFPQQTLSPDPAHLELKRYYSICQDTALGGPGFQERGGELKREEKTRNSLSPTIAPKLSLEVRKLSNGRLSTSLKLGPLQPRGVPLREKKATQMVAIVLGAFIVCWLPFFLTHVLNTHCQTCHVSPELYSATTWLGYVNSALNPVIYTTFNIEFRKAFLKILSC
Assay: HTS Assay for Allosteric Antagonists of the Human D2 Dopamine Receptor: SAR in D3 Beta Arrestin Assay
Conditions: DiscoveRx PathHunter D3 beta-arrestin, luminescence, 90 min; series mostly up to 57.1 µM; activity, negative = inhibition: at the top concentration
Text: There is great interest in identifying small molecule ligands for G-protein coupled receptors (GPCRs) as nearly 50% of all FDA-approved drugs target these important receptor proteins. […] Amongst the dopamine receptors (DARs), the D2 is arguably one of the most validated drug targets in neurology and psychiatry. For instance, all receptor-based antiparkinsonian drugs primarily work via stimulating the D2 DAR, whereas all FDA-approved antipsychotic agents are antagonists of this receptor. The D2 DAR is also therapeutically targeted in other disorders such as restless legs syndrome, tardive dyskinesia, Tourette's syndrome, and hyperprolactinemia. […] This is an selectivity assay to test the lead compounds against the D3 receptor, using a beta arrestin assay. NIH Molecular Libraries Probe Production Network [MLPCN] NIH Chemical Genomics Center [NCGC] Grant: NS0676421 PI Name: David Sibley, National Institutes of Neurological Disorders and Stroke
DiscoveRx D3 cells were thawed from frozen stock and seeded at 2,100 cells/ 3 uL/well media (DiscoveRx Plating Reagent 2) with MultiDrop Combi dispenser (Thermo Scientific, Logan, UT) onto white tissue culture treated 1536-well Aurora plates (Brooks Automation, Chelmsford, MA) and allowed to attach overnight at 37 deg C, 5% CO2. Next, 23 nL/well of compound solutions in DMSO were added with a pintool transfer (Kalypsis, San Diego, CA). As the positive control, 1 uL/well dopamine (EC100, 57 uM final concentration) diluted in buffer (HBSS + 10 mM HEPES + SMB + 0.1% Tween-20) was dispensed to 1 column of each plate. The rest of the plate was dispensed with buffer only, 1 uL/well as well. The cells were stimulated by compounds or dopamine control for 90 minutes at 37 deg C, 5% CO2, after which 1.5 ul/well of DiscoveRx detection reagent was added with BioRAPTR FRD dispenser. The detection reagent was prepared by mixing of Galacton Star Substrate, Emerald II solution and PathHunter buffer (supplied by the assay kit) together at 1:5:19 proportion accordingly just prior to dispensing. The plates were incubated at ambient temperature for 1 hour and then the luminescent signal was read on ViewLux plate reader (PerkinElmer, Waltham, MA).

Potency, active:
CCN1C(=O)c2ccccc2[S@](=O)c2ccc(C(=O)NCc3ccc(C#N)cc3)cc21 1.62 µM, CCN1C(=O)c2ccccc2[S@](=O)c2ccc(C(=O)N[C@H](C)c3ccc(Br)cc3)cc21 9.13 µM, CCN1C(=O)c2ccccc2S(=O)c2ccc(C(=O)NCc3ccc(OC)cc3)cc21 (stereo not drawn) 5.76 µM, CCN1C(=O)c2ccccc2[S@](=O)c2ccc(C(=O)NCc3ccc(OC)cc3)cc21 2.89 µM, CN1C(=O)c2ccccc2[S@](=O)c2ccc(C(=O)NCc3cccnc3)cc21 14.5 µM, CN1C(=O)c2ccccc2[S@](=O)c2ccc(C(=O)NCCN3CCCC3)cc21 4.58 µM, CN1C(=O)c2ccccc2[S@](=O)c2ccc(C(=O)NCc3ccc(Cl)cc3)cc21 10.2 µM, OC1(c2ccc(Cl)cc2)CCN(Cc2c[nH]c3ccccc23)CC1 0.0646 µM, CCN1C(=O)c2ccccc2[S@](=O)c2ccc(C(=O)NCc3ccc(F)cc3)cc21 3.24 µM, CN1C(=O)c2ccccc2[S@](=O)c2ccc(C(=O)NCc3ccc(Br)cc3)cc21 4.58 µM, CN1C(=O)c2ccccc2[S@](=O)c2ccc(C(=O)NCCc3cccs3)cc21 12.9 µM, CN1C(=O)c2ccccc2S(=O)c2ccc(C(=O)NCCc3cccs3)cc21 (stereo not drawn) 20.4 µM

activity, negative = inhibition, inactive:
CN1C(=O)c2ccccc2[S@@](=O)c2ccc(C(=O)NCCc3cccs3)cc21 -21.4%
